Reference: PubChem BioAssay (NCI)
Values joined by “and” are separate entries in the source; they are usually repeats but may differ in a detail not shown here. Equal values may be shown once. About 83,000 compounds went through this panel and 20% of them were active in at least one assay; those are over-represented in the sample as a whole.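 Cells were grown in 96-well plates and exposed to the test compound at a single concentration for 48 hours; results are reported as percent growth, with values below 10 considered active.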 Values without a mark were called inactive. Active and inactive are the calls of the source.

Test system: MDA-MB-468 breast
Assay: NCI-60 one-dose screen, 48 h (100 = growth as untreated, 0 = no growth, -100 = all killed)
Settings: 10 µM unless noted

| SMILES | growth |
| --- | --- |
| N#Cc1c2ccccc2nc2ccccc12 | 84.5% |
| C=C1CC[C@H](C(C)C)[C@@H]2[C@H]1[C@H]1CC(=C)[C@@H](O)CC[C@@](C)(O)[C@@H]2O1 | 89% |
| CCCCNCCCN(CCCC)CCCNCCCC | 94.2% |
| O=Cc1[nH]c(Sc2ccccc2)c2ccccc12 | 47.7% |
| CC1NC(=S)NC(=O)/C1=C/c1cc(=O)oc2c1ccc1ccccc12 (stereo not given) | 103% |
| CC(C)CC(=O)C(CCc1ccccn1)C(C)C (stereo not given) | 109% |
| COc1cc(/C=C/C(=O)c2cc(OC)c(OC)c(OC)c2)ccc1Oc1nc2c(c(=O)n(C)c(=O)n2C)n1C | -72% (active) |
| Nc1[nH]n2cc(-c3ccccc3)nc2c1N=Nc1ccc(S(N)(=O)=O)cc1 | 32.6% |
| COc1cc(NC(=O)c2cncnc2Nc2ccc3c(ccn3Cc3ccccn3)c2)cc(OC)c1 | 15.6% |
| Cc1cc2cn3c4ccc(O)cc4[nH]c(=O)c3c2cc1C | -28.2% (active) |
| C/C(=C(/C)C1CC1CCN(C(=O)c1ccccn1)S(=O)(=O)c1ccc(C)cc1)C1CCCCC1 (stereo not given) | 75.7% |
| CN(C)C(=O)c1cc(-c2ccc3ncnc(NCc4ccccc4)c3c2)cnc1N | 71.9% |
| Nc1c(C(=O)Nc2ccc(Cl)cc2)cc(-c2nc3ccccc3s2)c(=O)n1NS(=O)(=O)c1ccc(Cl)cc1 | 110% |
| CC(C)Sc1nc(-c2ccc(Br)cc2)c(C#N)c(N2CCCCC2)n1 | 93.9% |
| CO/N=C1\CCc2c(sc(NC(=O)c3cccc(C(F)(F)F)c3)c2C(N)=O)C1 | 29.9% |
| CN(C)Cc1c(-c2ccccc2)[nH]c2ccccc12 | 103% |
| COc1ccc(C2CC(c3ccc(OC)c(OC)c3)=NN2C(=O)c2cc(OC)c(OC)c(OC)c2)cc1 (stereo not given) | -32.5% (active) |
| O=C1c2ccccc2C(=O)c2c(NCCNCCO)ccc(NCCNCCO)c21 | -71.9% (active) and -54.1% (active) and -20.9% (active) |
| Cc1cc(C(=O)c2ccccc2)cc(C)c1O | 111% |
| CNC1=C(Br)C(=O)c2c(C(=O)OC)c(C)nc(C)c2C1=O | 27.4% |

| SMILES | growth |
| --- | --- |
| FC(F)(F)c1ccc2c(c1)n1cnnc1c1nncn21 | 105% |
| CO[C@H]1CC(=O)n2c3ccccc3c3c4c(c5c6ccccc6n1c5c32)C(=O)NC4=O | 34.2% |
| N#Cc1cncc(-c2ccc3ncnc(Nc4cccc(Cl)c4)c3c2)c1 | 9.34% (active) |
| O=C(/C=C/c1cccc(O)c1)c1ccc(O)cc1 | 40.9% |
| CC(C)=CCNc1ncnc2c1ncn2C1OC(CO)C(O)C1O (stereo not given) | -44.4% [1 mM] (active) |
| ClCc1c(Cl)c(Cl)c(Cl)c(CCl)c1Cl | -74% (active) |
| COc1ccc(OC)c(/C=C/C(=O)N/N=C/c2ccc(Cl)cc2)c1 | -4.03% (active) |
| Cc1ccc2c(C(C[N+](=O)[O-])c3ccccc3F)c(-c3ccccc3)[nH]c2c1 (stereo not given) | 10.5% |
| OCc1ccc(N2CCc3cccc(F)c3C2)cc1Cl | -49.9% [0.1 µM] (active) |
| O=C1NN(C(=O)c2ccc(Cl)cc2)C(c2ccccc2)=N/C1=C\c1ccc(F)cc1 | 67.9% |
| COc1ccc(C2NC3=C(CCCC3)C(C#N)(C#N)C2(C#N)C#N)cc1 (stereo not given) | 58% |
| O=c1[nH]c(=S)[nH]c2nc[nH]c12 | 100% |
| Cc1nc2cc(Nc3nc(Nc4ccc(F)cc4)nc(N4CCCC4)n3)ccc2n1Cc1ccccc1 | -63.3% (active) |
| O=C(CN1CCN(c2cc(=O)n(-c3ccccc3)c3ccccc23)CC1)Nc1ccc([N+](=O)[O-])cc1 | 62.1% |
| CCN(C(=O)CN1CCN(c2cc3c(cc2F)c(=O)c(C(=O)O)cn3CC)CC1)c1nc(-c2ccccc2)cs1 | -7.7% (active) |
| COc1ccc(-c2[nH]ncc2-c2cc3c(c(OC)c2)OCC(=O)N3)cc1 | -6.47% (active) |
| COC(=O)C(=C\c1ccc2c(c1)OCO2)/C(=C/c1ccc2c(c1)OCO2)C(=O)OC | 111% |
| NNC(=S)N/N=C/c1ccccn1 | 8.55% (active) |
| O=C(Nc1cc(Cl)ccc1O)c1cccc(Nc2ccnc(C(F)(F)F)c2)c1 | 16% |
| Cc1cc(SC#N)cc(C(C)(C)C)c1O | 105% |
